# Only some compounds are listed: those with a hit (about 1.5% of all), similar ones and a draw of the others.
# RecA splice inh: Mtb RecA intein splicing inhibitors, primary screen, biochemical, fluorescence, HTS | AID 2221, 2009 | inhibition, % (concentration not given with the values) | Protein RecA (Mycobacterium tuberculosis (strain ATCC 25618 / H37Rv)), P9WHJ3 | cell-free RecA intein splicing | 290,000 tested, 0.75% active; in the data active = inhibition above about 30%;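 note: 0% = vehicle wells and 100% = reference inhibitor control wells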
# VHR inh abs: VHR1 phosphatase inhibitors, primary screen, biochemical, absorbance, uHTS; Dual specificity protein phosphatase 3 (Homo sapiens), P51452; recombinant VHR phosphatase, pNPP absorbance; inhibition, % at 13.3 µM; 290,000 tested, 0.52% active; in the data active = inhibition above about 50%
# CCHFV vOTU inh: CCHFV vOTU protease inhibitors, primary screen, biochemical, Pep-AMC substrate, fluorescence | inhibition, % at 11.5 µM | 370,000 tested, 0.55% active | Crimean-Congo hemorrhagic fever virus L polyprotein viral ovarian tumor (vOTU) protease … | AID 651958, 2012; in the data active = inhibition above about 30%; note: 0% = vehicle wells with enzyme and 100% = no enzyme wells
# 3CLpro inhibitor: SARS-CoV 3CLpro protease inhibitors, primary screen, biochemical, quenched FRET. recombinant SARS-CoV 3CLpro, quenched FRET peptide cleavage. 290,000 tested, 0.14% active. Replicase polyprotein 1ab (Severe acute respiratory syndrome coronavirus), P0C6X7. inhibition, % at 6 µM; in the data active = inhibition above about 12%
# GFP chromophore: counter-screen: blocks GFP chromophore formation, dose response, counter-screen, biochemical, fluorescence, homogeneous | shares compounds with RecA splice inh | cell-free GFP chromophore formation | EC50, µM | 2,100 tested, 83% active | AID 434968, 2010; call rule not given here
# An asterisk follows results filed as active; ? = inconclusive; / = not tested or not shown.
SMILES,RecA splice inh,VHR inh abs,CCHFV vOTU inh,3CLpro inhibitor,GFP chromophore
NS(=O)(=O)OCC(Cc1ccccc1)N1C(=O)c2ccccc2C1=O (stereo not given),1,13,6,-3,/
CCOc1ccc(Cl)cc1C(c1c(C)[nH][nH]c1=O)c1c(C)[nH][nH]c1=O,97*,-9,4,-1,0.92*
CCOC(=O)CSc1nnc(NCC(=O)OC)c(=O)[nH]1,37*,-2,-3,-2,>38
Cc1cccc(Cn2cc(CN3CC(N(C)CCCOC(=O)c4cc5ccccc5o4)CS3(=O)=O)nn2)c1 (stereo not given),/,/,0,/,/
CN1/C(=C\C=C2/SC(=S)NC2=O)C(C)(C)c2ccccc21,0,20,17,1,/
O=C1C=C(N(CCO)Cc2ccccc2)c2ccccc2C1=O,88*,-4,/,3,0.6*
Cc1ccc(C(c2cc(Cl)c3cccnc3c2O)N2CCN(C)CC2)cc1 (stereo not given),75*,-17,/,9,8.7*
CCOc1cc(/C=C2/NC(=O)N(Cc3ccccc3F)C2=O)ccc1O,-5,22,16,-8,/
Cn1c(CO)c(-c2ccccc2)c2cc([N+](=O)[O-])ccc21,-4,0,13,2,/
C#CCOc1ccc(Br)cc1C(c1c(C)[nH][nH]c1=O)c1c(C)[nH][nH]c1=O,94*,8,-7,0,2.2*
Cn1c(N)c(C(=O)COC(=O)c2ccccc2C(=O)c2ccc(Cl)cc2)c(=O)n(C)c1=O,/,/,5,/,/
COc1ccc(N(C(=O)c2ccco2)S(=O)(=O)c2cccs2)cc1,33*,14,5,0,>38
COc1cc(-c2[nH]nc3c2C(c2ccco2)C(C#N)=C(N)O3)cc(OC)c1OC (stereo not given),79*,0,8,3,9.1*
CC1=NN(c2nc(-c3ccccc3)cs2)C(=O)C1,66*,-11,18,2,8.5*
COc1cc2c(cc1OC)C(C1C(=O)CC(C)(C)CC1=O)N(C(=O)CCl)CC2 (stereo not given),-7,-13,-46,-3,/
c1ccc(-c2nnc(-c3ccccn3)nc2NC2CCCCC2)cc1,38*,19,18,6,23*
COc1cc(/C=C(/C(=O)O)c2ccc(-c3ccccc3)cc2)cc(OC)c1OC,/,15,12,11,/
O=S(=O)(c1ccccc1)c1cc(O)ccc1O,-6,25,-7,1,/
Cc1ccc(SCc2[nH]nc3c2C2(C(=O)Nc4ccc(F)cc42)C(C#N)=C(N)O3)cc1 (stereo not given),/,2,-8,4,/
COc1ccc(N(C(=O)CCl)C(C(=O)NCCc2ccccc2)c2cccs2)cc1 (stereo not given),76*,1,2,12,1.7*
O=C(O)/C=C/C(=O)Nc1ccc(SC(F)(F)C(F)(F)C(F)(F)F)cc1,67*,18,16,1,37*
CCN(CC(=O)NC1CCS(=O)(=O)C1)S(=O)(=O)c1ccc(Br)cc1 (stereo not given),/,/,-7,/,/
Cc1ccc(S(=O)(=O)N2[C@@H](c3cccc(Cl)c3)C(C(=O)O)=CC[C@H]2c2ccc(Cl)cc2)cc1,/,/,5,/,/
CC(=O)N(c1ccccc1)c1nc(C)cc(C)c1C#N,1,0,-1,-2,/
CCC(NC(=O)c1ccc2c(c1)c(C)c(C)n2Cc1ccc(Cl)cc1)c1ccccc1 (stereo not given),/,/,10,/,/
SMILES,RecA splice inh,VHR inh abs,CCHFV vOTU inh,3CLpro inhibitor,GFP chromophore
CC(CNc1ccccc1O)C(=O)O (stereo not given),50*,11,22,-1,17*
COc1cc(OCc2ccc(C)cc2)ccc1CNC[C@H]1O[C@@H](n2cnc(C(N)=O)n2)[C@H](O)[C@@H]1O,/,/,11,/,/
COc1ccc(Cl)cc1NC(=O)NCc1ccccn1,-4,10,0,0,/
N#CC1=C(N)Oc2n[nH]c(-c3ccncc3)c2C1c1ccsc1 (stereo not given),54*,2,-10,-12,38*
O=C1C(=O)N(CCS(=O)(=O)c2ccccc2)c2ccc(F)cc21,10,17,13,-5,/
CCc1ccc(NC(=O)C(=O)N/N=C(\C)CC(=O)Nc2ccccn2)cc1,36*,0,-22,-2,>38
COc1ccc(S(=O)(=O)N2CCC(c3nc4ccccc4o3)CC2)c(OC)c1,/,/,19,/,/
COc1ccc(N(C)C(=O)c2cc3c(s2)-c2c(C)cccc2OC3)c(OC)c1,33*,20,-12,5,>38
C=CCn1c(=O)c2ccccc2n2c(SCc3c(C(=O)OCC)oc4ccccc34)nnc12,-3,1,-6,/,/
CCOC(=O)c1cnc(SCC(=O)c2ccccc2)nc1N,-2,29,-4,-9,/
CCc1ccc(CC2S/C(=C(\C#N)C(C)=O)NC2=O)cc1 (stereo not given),4,15,7,4,/
Cc1[nH]n(-c2cccc([N+](=O)[O-])c2)c(=O)c1-c1ccccc1,-1,6,5,3,/
O=C(NCc1ccccc1)c1nc(S(=O)(=O)Cc2ccccc2)ncc1Cl,77*,6,13,-4,17*
CCOC(=O)C1CCN(C(=O)c2ccc3c(c2)NC(=O)/C(=C/c2ccccc2)S3)CC1,-29,17,16,6,/
COc1cccc(-c2[nH]nc3c2C(c2ccsc2)C(C#N)=C(N)O3)c1 (stereo not given),76*,37,-1,2,7.7*
CCCCOn1c(C)c(C(=O)OCC)c2c3nonc3ccc21,-1,/,9,-1,/
COCc1[nH]nc2c1C1(CCSCC1)C(C#N)=C(N)O2,74*,-18,9,0,20*
CCCCCCCCCCOC(=O)Cn1c(COc2ccccc2C)[n+](C)c2ccccc21,57*,4,/,4,7.6*
COc1ccc(C2=NN(c3ccccc3)C(=O)/C2=C\c2ccc(O)c(OC)c2)cc1,93*,-7,2,2,2.6*
Oc1ccc(/C=N/Nc2ccc(C(F)(F)F)cn2)cc1,-3,10,13,2,/
O=[N+]([O-])c1ccccc1S(=O)(=O)n1nnc2ccccc21,3,10,13,4,/
O=c1c(Cl)nc2cc(Cl)ccc2n1CCNc1ncc(C(F)(F)F)cc1Cl,67*,-8,/,0,0.31*
Cc1ccc(-c2[nH]nc3c2C(c2ccsc2)C(C#N)=C(N)O3)cc1 (stereo not given),65*,19,6,0,1.8*
CCOC(=O)Cn1cc(CN2C(C(=O)OC)CN(Cc3ccc(C)cc3)CCS2(=O)=O)nn1 (stereo not given),/,/,0,/,/
CC1CCC(NC(=O)CCC(=O)N2CC(C)Oc3ccccc32)CC1 (stereo not given),-3,9,6,1,/
COc1ccc(C(C(=O)NC2CCCCC2)N(C(=O)CCl)c2ccc(Cl)cc2)cc1 (stereo not given),67*,4,/,7,?
Cc1cccc(NC(=O)CSc2c3c(nc4ccccc24)CCC3)n1,17,21,-2,1,/
COc1ccc2nc(C)cc(Sc3nc4ccccc4s3)c2c1,38*,15,-8,-1,24*
